Statin myotox sup – suppressors of simvastatin-induced myotoxicity in C2C12 myotubes; rescue of ATP level, % at 7.49 µM; ATP luminescence, 48 h; scaled: DMSO 0, geranylgeraniol control 100; actives 0.78% (n = 330,000);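 active = mean ATP rescue above about 67%, or every replicate alone reaching that limit, limit read from the data, passing the limit was not always enough; inconclusive = no clear call, values can overlap the other calls; inactive = mean under the limit and some replicate under it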;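 note: myotubes were challenged with 10 µM simvastatin during compound exposure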
PvdQ acylase – P. aeruginosa PvdQ acylase inhibition | purified PvdQ acylase, fluorescence plate reader | inhibition, % at 10 µM | actives 0.063% (n = 340,000); in the data active = inhibition above about 30%, passing the limit was not always enough; inconclusive = no clear call, values can overlap the other calls;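 note: 0% = vehicle neutral wells and 100% = reference inhibitor wells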
miR122 inh – blocks miR-122 activity in Huh7 sensor cells | Huh7 miR-122 Renilla luciferase sensor, 48 h; neutral wells = 0, positive control = 100 | activation (reporter increase), % at 12.5 µM | actives 0.3% (n = 340,000) | AID 602342;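 active = mean replicate activation score at least 90 and every replicate individually at or above 90; inconclusive = only one of the two criteria met; inactive = neither criterion met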;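 note: higher luciferase means less miR-122 activity so hits act as miR-122 inhibitors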
DENV2 CPE rescue – protects cells from dengue virus 2 cytopathic effect; DENV2-infected cells, cytopathic effect rescue, plate reader; CPE inhibition, % at 9.99 µM; actives 1.7% (n = 350,000); in the data active = CPE inhibition above about 20%, passing the limit was not always enough; inconclusive = no clear call, values can overlap the other calls; tested in BHK-21 cells;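 note: 0% = median of neutral control wells and 100% = median of positive control wells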
PGC1a acetyl inh – lowers PGC1a acetylation signal in U2OS cells | AID 651687 | actives 0.17% (n = 350,000) | AlphaScreen anti-acetyl-lysine; with virally co-expressed GCN5 acetyltransferase | inhibition, % at 15.6 µM;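 active = every replicate shows inhibition of at least 40%; inconclusive = mean inhibition at least 40% but some replicate below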;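 note: 0% = neutral control wells and 100% = positive control wells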
* hit, by the source's call; ? = inconclusive; nt = not tested or not shown; ! = a repeat was not active; [ ] = dose if it differs, or a comment. An excerpt weighted towards active compounds, which were near 2.2% of everything screened.

SMILES | Statin myotox sup | PvdQ acylase | miR122 inh | DENV2 CPE rescue | PGC1a acetyl inh
O=C(NC1CCCC1)c1cccc(Cl)c1 | nt | 70* | nt | 5 | -1
O=C(NCCOC(=O)c1ccncc1)c1ccccc1 | 87* | 5 | 12 | nt | -4
O=C(Cc1ccccn1)N[C@@H]1CC[C@@H](CCNC(=O)c2cc(Cl)cc(Cl)c2)O[C@@H]1CO | -5 | nt | -16[16.7 µM] | -2 | 6
CCN(C[C@@H]1N[C@@H](CO)[C@@H]1c1ccccc1)C(=O)c1ccncc1 | 7 | nt | 0[16.7 µM] | 22* | 2
Cc1ccc(S(=O)(=O)N2CCCC2)cc1C(=O)O | -4 | -24 | -5 | nt | 59*
C[C@@H]1CN([C@@H](C)CO)C(=O)c2cc(NC(=O)NC3CCCCC3)ccc2O[C@@H](C)CCCCO[C@@H]1CN(C)C(=O)NC1CCCCC1 | nt | nt | 3[16.7 µM] | -7 | 6
C[C@@H]1CN([C@@H](C)CO)C(=O)c2cccc(NC(=O)Nc3ccccc3)c2O[C@@H]1CN(C)C(=O)Nc1ccc2c(c1)OCO2 | 15 | nt | 0[16.7 µM] | nt | -3
Cc1ccc(OCc2nnc(SCC(=O)c3ccccc3)n2Cc2ccco2)cc1 | 77* | -4 | 7 | nt | 2
C[C@@H]1CN([C@H](C)CO)C(=O)Cc2cc(NC(=O)CCN3CCOCC3)ccc2O[C@@H]1CN(C)S(=O)(=O)c1cn(C)cn1 | 38 | nt | 1[16.7 µM] | 22* | 5
CCC(=O)N1CC(=O)N2[C@H](C1)[C@H](c1ccc(C#Cc3cccc(OC)c3)cc1)[C@@H]2CO | nt | nt | nt | -4 | -6
C[C@@H]1CN([C@@H](C)CO)C(=O)c2cccc(NC(=O)NC3CCCCC3)c2O[C@@H]1CN(C)C(=O)Nc1ccc(C(F)(F)F)cc1 | -32 | nt | -6[16.7 µM] | 18 | 13
COc1cccc(C#Cc2ccc([C@@H]3[C@H](CO)N4C(=O)CN(S(=O)(=O)c5ccccc5C)C[C@@H]34)cc2)c1 | nt | nt | nt | -8 | -5
CCn1c(N)nc2c1c(=O)n(C)c(=O)n2C | -5 | -11 | -8 | 5 | -5
O=S(=O)(c1ccc(-c2ccccc2)cc1)N1C[C@@H]2N[C@H](C1)C2c1ccc(-c2ccccc2)cc1 (stereo not given in full) | nt | nt | nt | 1 | -4
O=C1CCCC/C=C\C[C@H](CC(=O)N(CCO)Cc2ccccc2)C(=O)NC[C@H](c2ccccc2)O1 | 6 | -4 | -5 | 130* | nt
N#C[C@H]1[C@@H](c2ccc(C#Cc3ccccc3F)cc2)[C@@H](CO)N1C(=O)C1CC1 | -29 | nt | nt | -4 | -7
Cc1ccc2[nH]c(=O)c(NC(N)=S)nc2c1 | 101* | -3 | -3 | nt | -3
Cc1ccc(S(=O)(=O)N[C@H]2CC[C@@H](CCNC(=O)C3CCCCC3)O[C@@H]2CO)cc1 | 4 | nt | -7[16.7 µM] | 2 | -4
Cc1noc(C)c1S(=O)(=O)N(C)C[C@H]1Oc2c(NS(=O)(=O)c3ccccc3)cccc2C(=O)N([C@@H](C)CO)C[C@H]1C | -5 | nt | 0[16.7 µM] | ? | 6
Cc1ccc(-c2ccc3c(c2)O[C@@H](CN(C)C(=O)Nc2ccc(F)cc2)[C@@H](C)CN([C@@H](C)CO)S3(=O)=O)cc1 | 8 | nt | 42[16.7 µM] | 30* | 4
COc1cccc(CN2[C@@H]3CN(C(=O)c4ccncc4)c4ccccc4[C@@H]3[C@@H]2CO)c1 | 5 | nt | 11[16.7 µM] | 21* | 4
COc1ccc(C(C[N+](=O)[O-])c2c(C)[nH]n(-c3ccccc3)c2=O)cc1 (stereo not given) | 2 | -10 | nt | -13 | 3
C[C@@H]1CN([C@H](C)CO)C(=O)c2cc(C#CC3CCCCC3)cnc2O[C@@H]1CN(C)S(C)(=O)=O | 36 | nt | -10[16.7 µM] | 0 | 5
Cc1ccc(N2C(N)=NC(N)=NC2(C)C)c(C)c1 | 110* | -17 | 0 | nt | 2
Cc1ccc2[nH]c(CNC(=O)C3CCCCC3)cc2c1 | -5 | -11 | 135* | -5 | -4
SMILES | Statin myotox sup | PvdQ acylase | miR122 inh | DENV2 CPE rescue | PGC1a acetyl inh
Cc1cc(C(O)c2ncc(-c3ccccc3)[nH]2)ccc1F (stereo not given) | -2 | nt | 158* | nt | nt
O=C(CSc1nccn1Cc1ccco1)Nc1ccccc1F | 3 | -20 | 0 | -1 | nt
CC(=O)N(C)C[C@H]1Oc2cc(-c3cncnc3)ccc2S(=O)(=O)N([C@H](C)CO)C[C@H]1C | -8 | nt | -8[16.7 µM] | 5 | 8
N#C[C@H]1[C@@H](c2ccccc2C2=CCCC2)[C@@H](CO)N1C(=O)C1CCOCC1 | nt | nt | nt | 36* | 2
C[C@H](CO)N1C[C@H](C)[C@H](CN(C)C(=O)Nc2ccc3c(c2)OCO3)Oc2ccc(NC(=O)Cn3cnnn3)cc2CC1=O | 38 | nt | 5[16.7 µM] | 42* | 6
C[C@H](CO)N1C[C@H](C)[C@H](CN(C)C(=O)Cc2ccccc2)Oc2ncc(C3=CCCCC3)cc2C1=O | nt | nt | nt | 17 | 17
Cc1ccccc1N1C(N)=NC(N)=NC1(C)C | -5 | -5 | -3 | nt | -4
COc1ccc(CN(C)C[C@H]2Oc3ccc(NS(=O)(=O)c4ccc(F)cc4)cc3CC(=O)N([C@H](C)CO)C[C@H]2C)cc1 | 69* | nt | -3[16.7 µM] | -9 | 1
O=c1cc(-c2ccco2)oc2ccc(Cl)cc12 | 73* | -12 | 1 | nt | 8
COC(=O)[C@@H]1[C@@H](CO)[C@@H]2Cn3c(ccc(C4=CCCCC4)c3=O)[C@@H]2N1CC1CCCCC1 | 5 | nt | -8[16.7 µM] | -7 | nt
CC(C)C#Cc1ccc2c(c1)O[C@@H](CN(C)C(=O)CN(C)C)[C@@H](C)CN([C@@H](C)CO)S2(=O)=O | -6 | nt | 8[16.7 µM] | 31* | -5
O=S(=O)(c1ccccc1)N1CCCCN2[C@H](CO)[C@H](c3ccc(-c4cncnc4)cc3)[C@@H]2C1 | nt | nt | 12[16.7 µM] | 33* | -2
COc1cccc(CN(C)C[C@@H]2OCc3ccccc3-c3c(n(C)c4ccccc34)C(=O)N([C@@H](C)CO)C[C@H]2C)c1 | -6 | nt | -12 | 49*! | -24
Cc1[nH]c2ccccc2c(=O)c1SC(F)(F)C(F)C(F)(F)F (stereo not given) | 104* | -9 | -2 | nt | 2
CC(C)CC#Cc1ccc([C@H]2[C@H](CO)N3C(=O)CN(C(=O)c4cccc(F)c4)C[C@@H]23)cc1 | nt | nt | nt | -5 | 9
CCCC#Cc1cnc2c(c1)C(=O)N([C@@H](C)CO)C[C@H](C)[C@H](CN(C)Cc1ccc(C(=O)O)cc1)O2 | -6 | nt | 0[16.7 µM] | 9 | -2
O=C(C[C@@H]1C=C[C@H](NS(=O)(=O)c2ccccc2F)[C@H](CO)O1)NCCCN1CCOCC1 | 12 | nt | nt | -1 | 2
C/C=C/c1ccc([C@@H]2[C@H](CO)N(S(C)(=O)=O)[C@H]2CN(CC)C(C)=O)cc1 | 16 | nt | -12[16.7 µM] | -2 | -2
CN1CCCCC(NC(=O)CCCl)C1=O (stereo not given) | nt | nt | nt | 2 | nt
O=C(Nc1cccc(S(=O)(=O)Nc2ccccc2F)c1)c1ccc2ccccc2n1 | nt | 3 | nt | 2 | 2
COc1ccc(CNC(=O)CCNS(=O)(=O)c2ccc(Cl)cc2)cc1 | -4 | -5 | -5 | 3 | 2
